Measured values as given in PubChem BioAssay (NCI).
The panel holds about 83,000 compounds, 20% with a hit somewhere; the sample as a whole holds those more often.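 How to read the values: 0–100, growth inhibition (40 = 60% inhibited); 0, no net growth; -100 to 0, cell death (-40 = 40% of starting cells died; -100 = all dead).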 The source made the active and inactive calls. Rule for the calls: active = growth percent below 10; inactive = the rest.

Columns and labels:
Assay in all cases: NCI-60 one-dose screen, 48 h (100 = growth as untreated, 0 = no growth, -100 = all killed)
Details in all cases: 10 µM unless noted
DU-145 prostate = system: DU-145 prostate
K-562 leukemia = system: K-562 leukemia
MALME-3M melanoma = system: MALME-3M melanoma
MDA-MB-231 breast = system: MDA-MB-231 breast
RXF 393 renal = system: RXF 393 renal
SF-268 CNS = system: SF-268 CNS
SF-295 CNS = system: SF-295 CNS
SF-539 CNS = system: SF-539 CNS
UACC-257 melanoma = system: UACC-257 melanoma
M14 melanoma = system: M14 melanoma

Measured: growth

O=S(=O)(NCCNc1nccc(-c2c(-c3ccc(F)c(O)c3)nc3occn23)n1)c1ccc(Cl)cc1
active: MALME-3M melanoma 2.05%
inactive: DU-145 prostate 90.9% | K-562 leukemia 73.8% | MDA-MB-231 breast 60% | RXF 393 renal 57.5% | SF-268 CNS 80.5% | SF-295 CNS 97.4% | SF-539 CNS 102% | UACC-257 melanoma 41.6% | M14 melanoma 26.6%

COc1cc(-c2nc3sccn3c2-c2ccnc(NCCNS(=O)(=O)c3ccccc3)n2)ccc1F
inactive: DU-145 prostate 61.4% | K-562 leukemia 28.3% | MALME-3M melanoma 49.2% | MDA-MB-231 breast 48.8% | RXF 393 renal 21.5% | SF-268 CNS 48.6% | SF-295 CNS 66.4% | SF-539 CNS 83.8% | UACC-257 melanoma 62.4% | M14 melanoma 38.6%

O=C(COc1ccc(-c2nc3cc(Cl)c(Cl)cc3[nH]2)cc1)N=Nc1c(O)[nH]c2ccc(Cl)cc12
inactive: DU-145 prostate 74.6% | MALME-3M melanoma 49.5% | MDA-MB-231 breast 76.8% | RXF 393 renal 77.6% | SF-268 CNS 89.4% | SF-295 CNS 74.8% | SF-539 CNS 84.2% | UACC-257 melanoma 105% | M14 melanoma 66.5%
active: K-562 leukemia 5.55%

Nc1ncc(-c2ccc3ncnc(Nc4cccc(Cl)c4)c3c2)cn1
inactive: DU-145 prostate 28.9% | K-562 leukemia 58.2% | MALME-3M melanoma 40.4% | MDA-MB-231 breast 42.1% | RXF 393 renal 25.2% | SF-268 CNS 42% | SF-295 CNS 44.2% | SF-539 CNS 54.2% | UACC-257 melanoma 65.7% | M14 melanoma 60.6%

Cc1ccc(CNc2ccc3nc(CCC4CCCCC4)[nH]c3c2)cc1
inactive: DU-145 prostate 71.8% | MALME-3M melanoma 22.4% | MDA-MB-231 breast 53.1% | RXF 393 renal 36.2% | SF-268 CNS 71.2% | SF-295 CNS 61.1% | SF-539 CNS 64.6% | UACC-257 melanoma 66.8% | M14 melanoma 37.4%
active: K-562 leukemia 5.06%

O=C1/C(=C/c2ccccc2Br)COc2ccc(O)cc21
inactive: DU-145 prostate 69% | K-562 leukemia 11.9% | MALME-3M melanoma 84% | MDA-MB-231 breast 73.9% | RXF 393 renal 101% | SF-268 CNS 86.1% | SF-295 CNS 99.1% | SF-539 CNS 80% | UACC-257 melanoma 99.2% | M14 melanoma 73.3%

CC(C)(Sc1cc(C(C)(C)C)c(O)c(C(C)(C)C)c1)Sc1cc(C(C)(C)C)c(OC(=O)CCCC(=O)O)c(C(C)(C)C)c1
inactive: DU-145 prostate 59.4% | K-562 leukemia 41.6% | MALME-3M melanoma 75.4% | MDA-MB-231 breast 74.2% | RXF 393 renal 73.3% | SF-268 CNS 63.1% | SF-295 CNS 50.4% | SF-539 CNS 62.7% | UACC-257 melanoma 74.6% | M14 melanoma 54.6%

COc1ccc(-c2nc3cc(C(=O)NCc4ccccc4)ccc3n2C2CCCCC2)cc1
inactive: DU-145 prostate 82.8% | K-562 leukemia 41.1% | MALME-3M melanoma 102% | MDA-MB-231 breast 77.5% | RXF 393 renal 90.2% | SF-268 CNS 79.4% | SF-295 CNS 51% | SF-539 CNS 60.2% | UACC-257 melanoma 96.7% | M14 melanoma 78.1%

Nc1n[nH]c2cccc(C#Cc3cccc(C(=O)Nc4cc(C(F)(F)F)cc(C(F)(F)F)c4)c3)c12
inactive: DU-145 prostate 91.5% | MALME-3M melanoma 53.4% | MDA-MB-231 breast 51.9% | RXF 393 renal 50.5% | SF-268 CNS 68.8% | SF-295 CNS 77.9% | SF-539 CNS 53.3% | UACC-257 melanoma 71.6% | M14 melanoma 34.1%
active: K-562 leukemia 4.87%

C=C(C)[C@@H]1CC[C@]2(CO)CC[C@]3(C)[C@H](CC[C@@H]4[C@@]5(C)CC[C@H](NCO)C(C)(C)[C@@H]5CC[C@]43C)[C@@H]12
active: DU-145 prostate -69.2% | K-562 leukemia 0.949% | MALME-3M melanoma -81.2% | MDA-MB-231 breast -86.2% | RXF 393 renal -79.3% | SF-539 CNS -95.6% | UACC-257 melanoma -51.6% | M14 melanoma -62.2%
inactive: SF-268 CNS 59.1% | SF-295 CNS 57.4%

CCOC(=O)c1cc2c(n1Cc1cc(OC)c(OC)c(OC)c1)-c1nc(N)sc1CCC2
inactive: DU-145 prostate 79.1% | K-562 leukemia 24.6% | MALME-3M melanoma 69.5% | MDA-MB-231 breast 51.6% | RXF 393 renal 54.9% | SF-268 CNS 70.5% | SF-295 CNS 26% | SF-539 CNS 62.5% | UACC-257 melanoma 43.9% | M14 melanoma 25.6%

CCN(C)S(=O)(=O)Nc1cccc(Nc2ncnc3cc(NC(=O)CCl)ccc23)c1Cl
active: DU-145 prostate -49.8% | K-562 leukemia 4.5% | MALME-3M melanoma -51.7% | MDA-MB-231 breast -38.4% | RXF 393 renal -11.9% | SF-268 CNS 7.08% | SF-539 CNS -40.3%
inactive: SF-295 CNS 15.3% | UACC-257 melanoma 34.4% | M14 melanoma 15.1%

CC(C)=CCC[C@](C)(O)[C@H]1CC[C@]2(C)[C@@H]1CC[C@@H]1[C@@]3(C)C/C(=C/c4ccco4)C(=O)C(C)(C)[C@@H]3CC[C@]12C
inactive: DU-145 prostate 113% | K-562 leukemia 99.2% | MALME-3M melanoma 107% | MDA-MB-231 breast 101% | RXF 393 renal 111% | SF-268 CNS 101% | SF-295 CNS 100% | SF-539 CNS 102% | UACC-257 melanoma 109% | M14 melanoma 104%

COc1ccc(\C=N/N=C(N)/C(N)=N\N=C/c2ccc(OC)cc2)cc1
inactive: DU-145 prostate 113% | K-562 leukemia 99.9% | MALME-3M melanoma 106% | MDA-MB-231 breast 107% | RXF 393 renal 96.9% | SF-268 CNS 100% | SF-295 CNS 97.3% | SF-539 CNS 92.7% | UACC-257 melanoma 121% | M14 melanoma 111%

COC1=CC(c2ccc[nH]2)=N/C1=C\c1[nH]c(C)c(C)c1CCC(=O)OCc1ccccc1
inactive: DU-145 prostate 18.4%
active: K-562 leukemia -7.62% | MALME-3M melanoma -64.8% | MDA-MB-231 breast -49.5% | RXF 393 renal -35.2% | SF-268 CNS 5.89% | SF-295 CNS -60.1% | SF-539 CNS -52.3% | UACC-257 melanoma -49% | M14 melanoma -60.8%

CC(C)=CCCC(C)c1ccc(C)c2c1OCN(CCCCCO)C2 (stereo not given)
inactive: DU-145 prostate 109% | K-562 leukemia 31.1% | MALME-3M melanoma 93.6% | MDA-MB-231 breast 93.4% | RXF 393 renal 90.1% | SF-268 CNS 97.5% | SF-295 CNS 110% | SF-539 CNS 84.5% | UACC-257 melanoma 78.4% | M14 melanoma 84.2%

COc1cc(OC)c(NC(=O)c2cc3ccccc3cc2O)cc1Cl
inactive: DU-145 prostate 46.4% | K-562 leukemia 23.4% | MALME-3M melanoma 19.5% | MDA-MB-231 breast 70.4% | RXF 393 renal 120% | SF-268 CNS 51.2% | SF-295 CNS 53.3% | SF-539 CNS 52.9% | UACC-257 melanoma 59.8% | M14 melanoma 42.1%

O=C(C[C@]1(O)C(=O)Nc2ccccc21)c1cccc(C(F)(F)F)c1
inactive: DU-145 prostate 99.2% | K-562 leukemia 96% | MALME-3M melanoma 83.1% | MDA-MB-231 breast 91% | RXF 393 renal 101% | SF-268 CNS 85.8% | SF-295 CNS 96.3% | SF-539 CNS 88% | UACC-257 melanoma 99.7% | M14 melanoma 93.1%

Cn1ccnc1C(=O)/C=C/c1ccc(C(=O)Nc2ccccc2O)cc1
inactive: DU-145 prostate 45.6% | MALME-3M melanoma 57.8% | MDA-MB-231 breast 46.2% | RXF 393 renal 21.7% | SF-268 CNS 13.2% | UACC-257 melanoma 48.6% | M14 melanoma 71.5%
active: K-562 leukemia 7.38% | SF-295 CNS 6.78% | SF-539 CNS -19.3%

CCC1=C[C@@H]2C[C@]3(C(=O)OC)c4[nH]c5ccccc5c4CC[N@+](CC(=O)Nc4cc5c(cc4OC)N(C)[C@H]4[C@@](O)(C(=O)OC)[C@H](OC(C)=O)[C@]6(CC)C=CCN7CC[C@]54[C@@H]76)(C2)[C@H]13
inactive: DU-145 prostate 117% | K-562 leukemia 106% | MALME-3M melanoma 102% | MDA-MB-231 breast 98.2% | RXF 393 renal 114% | SF-268 CNS 105% | SF-295 CNS 107% | SF-539 CNS 106% | UACC-257 melanoma 101% | M14 melanoma 97.7%

Cc1csc(Nc2nc(-c3ccccn3)nc(C(Cl)(Cl)Cl)n2)n1
inactive: DU-145 prostate 69.7% | K-562 leukemia 87.8% | MALME-3M melanoma 73.9% | MDA-MB-231 breast 80.3% | RXF 393 renal 91.4% | SF-268 CNS 82.8% | SF-295 CNS 91% | SF-539 CNS 94.2% | UACC-257 melanoma 78.8% | M14 melanoma 83.7%

CCN1C(=S)N(c2ccccc2)C2C1NN=c1s/c(=C3\C(=O)N(C(C)C)c4ccccc43)c(=O)n12 (stereo not given)
inactive: DU-145 prostate 58% | K-562 leukemia 87.2% | MALME-3M melanoma 60.7% | MDA-MB-231 breast 36.5% | RXF 393 renal 107% | SF-268 CNS 95.8% | SF-295 CNS 98.9% | SF-539 CNS 10.4% | UACC-257 melanoma 92.7% | M14 melanoma 81.8%

COc1ccc(/C=C(\C#N)n2nnc3cc(F)c(F)cc32)cc1
active: K-562 leukemia 8.72% | M14 melanoma 6.43%
inactive: DU-145 prostate 47.6% | MALME-3M melanoma 45.6% | MDA-MB-231 breast 64.9% | RXF 393 renal 85.8% | SF-268 CNS 68.6% | SF-295 CNS 72.3% | SF-539 CNS 44.5% | UACC-257 melanoma 81.9%

N#Cc1ccc(O)c(C2=NCC(c3ccccc3)O2)c1 (stereo not given)
inactive: DU-145 prostate 53.7% | K-562 leukemia 23.4% | MALME-3M melanoma 56.6% | MDA-MB-231 breast 46.4% | RXF 393 renal 73.1% | SF-268 CNS 47.2% | SF-295 CNS 36.4% | SF-539 CNS 61.2% | UACC-257 melanoma 35.4% | M14 melanoma 41.8%

C1CN(SSN2CCOCC2)CCO1
inactive: K-562 leukemia 15.2% [100 µM] | UACC-257 melanoma 49.6% [100 µM]
active: DU-145 prostate 3.92% [100 µM] | MALME-3M melanoma -53.1% [100 µM] | MDA-MB-231 breast -79.4% [100 µM] | RXF 393 renal -62.6% [100 µM] | SF-268 CNS -78.9% [100 µM] | SF-295 CNS 5.96% [100 µM] | SF-539 CNS -37.6% [100 µM] | M14 melanoma -7.16% [100 µM]

O=C(Nc1cccc2ccccc12)NC1CC1
inactive: DU-145 prostate 141% | K-562 leukemia 107% | MALME-3M melanoma 123% | MDA-MB-231 breast 113% | RXF 393 renal 107% | SF-268 CNS 120% | SF-295 CNS 116% | SF-539 CNS 122% | UACC-257 melanoma 106% | M14 melanoma 103%
